What all share (design): scale not given: direction of the effect not stated beside the values
In experiment [1] the target is Protein translocase subunit SecA (Escherichia coli (strain K12)) (UniProt P10408). In words: Assay to Identify E. coli SecA ATPase Inhibitors. Type of experiment: functional. The note with it: 30 µM.
In experiment [2] the target is T1, Ubiquitin-activating enzyme e1, putative (Leishmania donovani (strain BPK282A1)) (UniProt E9BSI1).
T1 sequence (whole entry): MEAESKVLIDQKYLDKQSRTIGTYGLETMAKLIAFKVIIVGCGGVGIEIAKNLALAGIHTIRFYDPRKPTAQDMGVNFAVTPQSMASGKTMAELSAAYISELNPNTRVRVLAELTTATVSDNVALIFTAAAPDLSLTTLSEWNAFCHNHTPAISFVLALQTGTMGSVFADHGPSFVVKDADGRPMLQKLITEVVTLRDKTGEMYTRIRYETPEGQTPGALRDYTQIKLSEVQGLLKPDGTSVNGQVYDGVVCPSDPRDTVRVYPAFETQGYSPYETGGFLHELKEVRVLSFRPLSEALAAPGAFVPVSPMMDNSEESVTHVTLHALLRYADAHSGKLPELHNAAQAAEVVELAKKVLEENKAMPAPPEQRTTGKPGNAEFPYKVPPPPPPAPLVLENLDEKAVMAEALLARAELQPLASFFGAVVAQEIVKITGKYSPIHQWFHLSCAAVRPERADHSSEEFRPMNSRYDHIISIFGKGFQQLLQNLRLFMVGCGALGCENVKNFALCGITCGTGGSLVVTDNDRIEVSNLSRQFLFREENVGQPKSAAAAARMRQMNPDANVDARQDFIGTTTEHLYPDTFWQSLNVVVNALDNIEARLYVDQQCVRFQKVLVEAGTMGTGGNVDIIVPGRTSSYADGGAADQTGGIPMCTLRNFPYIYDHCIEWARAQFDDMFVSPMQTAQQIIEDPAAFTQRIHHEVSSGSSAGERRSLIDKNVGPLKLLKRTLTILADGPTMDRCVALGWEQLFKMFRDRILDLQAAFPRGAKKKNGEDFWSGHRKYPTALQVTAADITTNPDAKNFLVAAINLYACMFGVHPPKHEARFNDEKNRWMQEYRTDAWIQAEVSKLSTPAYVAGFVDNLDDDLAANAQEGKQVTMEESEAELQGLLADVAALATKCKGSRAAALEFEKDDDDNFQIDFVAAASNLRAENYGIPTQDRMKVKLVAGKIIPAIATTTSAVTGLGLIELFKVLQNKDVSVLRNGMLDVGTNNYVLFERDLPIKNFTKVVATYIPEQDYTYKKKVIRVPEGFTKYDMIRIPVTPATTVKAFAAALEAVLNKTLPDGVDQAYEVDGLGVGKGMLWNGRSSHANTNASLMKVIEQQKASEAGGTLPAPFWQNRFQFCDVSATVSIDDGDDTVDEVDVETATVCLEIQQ
In words: Leishmania donovani Ubiquitin Activating Enzyme (LdE1). Type of experiment: functional. To be noted: 30 µM.

The target of experiment [3] is AMP-activated protein kinase, AMPK (Homo sapiens) (UniProt P54646+O43741+P54619+Q9UGJ0+Q9Y478+Q13131+Q9UGI9). In words: AMP-dependent Kinase enzyme assay. An in vitro enzyme assay that detects ADP turnover that is directly proportional to AMPK activity. This uses naive AMPK that is activated during the assay with MK-8722. To be noted: 30 µM. The experiment is classed as functional.

Experiment [4] has as its target Sialic acid-binding Ig-like lectin 9 (Homo sapiens) (UniProt Q9Y336). In words: Hs-Siglec9 ALPHAscreen SOP 20170721. The note with it: 10 µM.
For the next experiment, the system named is Trypanosoma cruzi. The experiment is described as follows: Trypanosoma cruzi phosphomannomutase and mannose-1-phosphate guanylyltransferase assay. To be noted: 10 µM. Type of experiment: functional.
The target of experiment [5] is T2, Arginase-2, mitochondrial (Homo sapiens) (UniProt P78540).
T2 sequence (whole entry): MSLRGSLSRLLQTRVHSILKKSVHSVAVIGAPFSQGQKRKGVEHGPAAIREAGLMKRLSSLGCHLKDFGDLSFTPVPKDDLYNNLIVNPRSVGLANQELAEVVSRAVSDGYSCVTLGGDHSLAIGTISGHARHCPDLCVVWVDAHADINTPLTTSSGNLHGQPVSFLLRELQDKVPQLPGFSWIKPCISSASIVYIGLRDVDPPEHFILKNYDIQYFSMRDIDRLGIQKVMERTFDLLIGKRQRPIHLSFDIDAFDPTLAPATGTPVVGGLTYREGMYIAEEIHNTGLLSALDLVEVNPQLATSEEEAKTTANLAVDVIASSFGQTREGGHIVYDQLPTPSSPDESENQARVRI
The experiment is described as follows: in vitro enzyme assay to detect the production of urea directly proportional to the activity of Arginase II. Further: in the data most compounds retested in dose-response had high values. To be noted: 33.3 µM. Type of experiment: functional.

Experiment [6] deals with T3, Proteasome subunit beta (Trypanosoma cruzi) (UniProt O96673).
T3 sequence (whole entry): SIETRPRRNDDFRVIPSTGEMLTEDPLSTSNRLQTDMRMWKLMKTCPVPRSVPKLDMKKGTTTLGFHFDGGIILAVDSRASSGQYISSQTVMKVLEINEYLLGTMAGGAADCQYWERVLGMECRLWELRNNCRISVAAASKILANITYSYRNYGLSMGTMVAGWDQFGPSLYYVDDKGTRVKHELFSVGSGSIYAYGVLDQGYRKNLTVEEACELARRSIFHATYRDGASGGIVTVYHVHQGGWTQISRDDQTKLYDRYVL
The experiment is described as follows: Trypanosoma cruzi proteasome chymotrypsin-like activity (TcProtChymo) assay. Further: in the data most compounds retested in dose-response had high values. To be noted: 9.37 µM. The experiment is classed as functional.

The species entered for another experiment is Homo sapiens. In words: To identify inhibition of the IFN signalling (Jak-Stat) pathway via expression of an eGFP reporter gene under the control of an IFN-stimulated response element (ISRE) containing MxA promoter. Type of experiment: functional. The note with it: 30 µM. (In general: In a reporter assay the amount or activity of a reporter protein is the signal.)

For experiment [7], the target named is T4, Tyrosyl-tRNA synthetase, putative (Trypanosoma cruzi (strain CL Brener)) (UniProt Q4DSP6).
T4 sequence (whole entry): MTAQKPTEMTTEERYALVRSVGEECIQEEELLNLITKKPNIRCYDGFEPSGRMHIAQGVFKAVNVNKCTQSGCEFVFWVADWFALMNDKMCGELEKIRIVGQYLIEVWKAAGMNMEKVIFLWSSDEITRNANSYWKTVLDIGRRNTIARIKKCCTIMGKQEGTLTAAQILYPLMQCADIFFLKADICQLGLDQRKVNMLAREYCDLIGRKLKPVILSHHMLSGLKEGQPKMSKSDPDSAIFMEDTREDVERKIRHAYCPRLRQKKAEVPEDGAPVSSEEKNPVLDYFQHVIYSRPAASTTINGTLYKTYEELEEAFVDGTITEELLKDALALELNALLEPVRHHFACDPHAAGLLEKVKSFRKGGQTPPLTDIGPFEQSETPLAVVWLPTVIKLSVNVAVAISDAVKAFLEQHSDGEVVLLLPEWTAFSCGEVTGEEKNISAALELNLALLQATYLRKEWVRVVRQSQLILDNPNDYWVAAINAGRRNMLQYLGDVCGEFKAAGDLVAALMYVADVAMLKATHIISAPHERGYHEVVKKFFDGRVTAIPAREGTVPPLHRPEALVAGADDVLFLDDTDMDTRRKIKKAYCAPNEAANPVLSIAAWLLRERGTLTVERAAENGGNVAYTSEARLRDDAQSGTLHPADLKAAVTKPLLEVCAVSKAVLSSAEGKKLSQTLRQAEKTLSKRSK
In words: Trypanosoma cruzi tyrosyl tRNA synthetase (TcYRS) _High Tyrosine SOP. Further: in the data most compounds retested in dose-response had high values. Type of experiment: functional. The note with it: 30 µM.

Experiment [8] concerns the target T4, Tyrosyl-tRNA synthetase, putative (Trypanosoma cruzi (strain CL Brener)). The experiment is described as follows: Trypanosoma cruzi tyrosyl tRNA synthetase (TcYRS) SOP. Type of experiment: functional. To be noted: 30 µM.
Experiment [9] has as its target Chromo domain-containing protein 1 (Saccharomyces cerevisiae (strain ATCC 204508 / S288c) (Baker's yeast)) (UniProt P32657). The experiment is described as follows: ScCHD-1 Enzyme Inhibition Assay. Further: in the data most compounds retested in dose-response had high values. Type of experiment: functional. To be noted: 30 µM.

Among the data in ChEMBL document CHEMBL3988442, “University of Dundee, Small-Polar-MMV Screening Library” (2021) are Percent Effect values, retold here.

For some of these results: Results with a measured potency or affinity are listed apart.

Sequence of Chromo domain-containing protein 1 (Saccharomyces cerevisiae (strain ATCC 204508 / S288c) (Baker's yeast)) (P32657 whole entry, the tested form may be a part): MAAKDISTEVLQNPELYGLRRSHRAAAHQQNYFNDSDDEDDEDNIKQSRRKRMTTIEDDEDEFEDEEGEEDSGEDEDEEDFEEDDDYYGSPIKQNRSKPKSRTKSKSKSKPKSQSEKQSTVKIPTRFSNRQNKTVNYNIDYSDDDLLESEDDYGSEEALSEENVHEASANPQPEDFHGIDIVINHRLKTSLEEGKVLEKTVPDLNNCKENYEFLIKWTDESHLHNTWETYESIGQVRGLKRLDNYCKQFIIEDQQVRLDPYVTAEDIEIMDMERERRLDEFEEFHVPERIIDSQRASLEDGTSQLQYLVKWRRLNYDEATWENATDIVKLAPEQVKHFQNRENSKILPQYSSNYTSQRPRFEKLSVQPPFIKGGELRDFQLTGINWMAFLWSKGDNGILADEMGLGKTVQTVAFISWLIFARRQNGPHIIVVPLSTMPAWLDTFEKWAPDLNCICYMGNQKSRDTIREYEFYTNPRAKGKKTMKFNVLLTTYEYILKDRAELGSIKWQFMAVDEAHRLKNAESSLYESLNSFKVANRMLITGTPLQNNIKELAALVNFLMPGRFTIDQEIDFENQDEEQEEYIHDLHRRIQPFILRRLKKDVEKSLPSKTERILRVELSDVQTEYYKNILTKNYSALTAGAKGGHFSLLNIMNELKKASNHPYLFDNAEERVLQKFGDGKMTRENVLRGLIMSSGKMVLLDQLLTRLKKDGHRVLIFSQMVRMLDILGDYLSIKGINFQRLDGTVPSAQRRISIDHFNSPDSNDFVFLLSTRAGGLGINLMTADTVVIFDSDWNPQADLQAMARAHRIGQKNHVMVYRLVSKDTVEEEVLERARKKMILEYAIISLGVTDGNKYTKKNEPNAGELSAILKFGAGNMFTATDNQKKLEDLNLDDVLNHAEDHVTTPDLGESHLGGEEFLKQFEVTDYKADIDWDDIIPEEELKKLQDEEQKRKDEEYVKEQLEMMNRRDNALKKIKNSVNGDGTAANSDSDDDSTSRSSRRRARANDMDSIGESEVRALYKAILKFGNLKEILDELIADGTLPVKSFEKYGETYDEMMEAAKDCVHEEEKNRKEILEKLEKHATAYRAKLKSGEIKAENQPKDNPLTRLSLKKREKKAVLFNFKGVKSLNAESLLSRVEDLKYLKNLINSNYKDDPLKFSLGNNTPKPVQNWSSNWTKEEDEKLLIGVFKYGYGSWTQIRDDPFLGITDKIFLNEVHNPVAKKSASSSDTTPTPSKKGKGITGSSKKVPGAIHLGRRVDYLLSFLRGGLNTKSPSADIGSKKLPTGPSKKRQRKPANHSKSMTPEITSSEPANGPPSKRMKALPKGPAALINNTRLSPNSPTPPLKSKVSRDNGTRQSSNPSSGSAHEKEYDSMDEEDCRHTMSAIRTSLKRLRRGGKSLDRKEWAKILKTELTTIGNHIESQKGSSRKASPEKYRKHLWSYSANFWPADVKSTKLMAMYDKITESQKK
Sequence of Protein translocase subunit SecA (Escherichia coli (strain K12)) (P10408 whole entry): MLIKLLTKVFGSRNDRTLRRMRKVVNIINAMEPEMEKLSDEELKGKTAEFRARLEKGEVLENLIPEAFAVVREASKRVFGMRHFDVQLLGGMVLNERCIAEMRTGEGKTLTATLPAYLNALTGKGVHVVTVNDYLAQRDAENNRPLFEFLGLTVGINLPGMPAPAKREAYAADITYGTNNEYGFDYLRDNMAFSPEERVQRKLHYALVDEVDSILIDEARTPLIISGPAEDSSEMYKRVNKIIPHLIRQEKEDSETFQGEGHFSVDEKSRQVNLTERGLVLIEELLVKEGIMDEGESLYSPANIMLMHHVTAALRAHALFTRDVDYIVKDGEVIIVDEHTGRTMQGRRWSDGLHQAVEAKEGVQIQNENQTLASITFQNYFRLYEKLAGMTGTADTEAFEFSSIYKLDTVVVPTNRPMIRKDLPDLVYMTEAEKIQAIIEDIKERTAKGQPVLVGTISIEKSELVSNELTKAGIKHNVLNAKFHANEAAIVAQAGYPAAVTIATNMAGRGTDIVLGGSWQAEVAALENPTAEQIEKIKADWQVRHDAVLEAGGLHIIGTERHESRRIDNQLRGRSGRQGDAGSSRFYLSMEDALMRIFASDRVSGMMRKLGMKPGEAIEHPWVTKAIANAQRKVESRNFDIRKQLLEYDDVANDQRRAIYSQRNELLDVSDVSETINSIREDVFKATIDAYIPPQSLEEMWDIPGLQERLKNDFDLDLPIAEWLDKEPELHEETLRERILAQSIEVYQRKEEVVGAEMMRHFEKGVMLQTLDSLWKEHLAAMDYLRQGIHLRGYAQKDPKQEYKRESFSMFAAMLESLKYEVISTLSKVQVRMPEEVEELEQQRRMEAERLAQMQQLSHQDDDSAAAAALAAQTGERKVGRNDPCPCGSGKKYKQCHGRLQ
Sequence of Sialic acid-binding Ig-like lectin 9 (Homo sapiens) (Q9Y336 whole entry): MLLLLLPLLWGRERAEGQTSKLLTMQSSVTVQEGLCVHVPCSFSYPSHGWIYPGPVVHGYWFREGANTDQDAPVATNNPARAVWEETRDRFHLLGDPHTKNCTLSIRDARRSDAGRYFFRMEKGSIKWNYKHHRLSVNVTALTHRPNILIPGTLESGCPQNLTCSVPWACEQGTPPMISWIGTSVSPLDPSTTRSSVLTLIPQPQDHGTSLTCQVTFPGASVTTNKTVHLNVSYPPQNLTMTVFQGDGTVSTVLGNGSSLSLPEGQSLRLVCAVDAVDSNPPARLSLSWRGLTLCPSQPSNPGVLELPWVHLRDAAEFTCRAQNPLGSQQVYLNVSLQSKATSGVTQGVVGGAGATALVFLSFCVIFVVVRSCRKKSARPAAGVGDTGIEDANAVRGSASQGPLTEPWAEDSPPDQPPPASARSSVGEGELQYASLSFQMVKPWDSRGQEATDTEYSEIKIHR

`Cn1cc(N2CC3(CCN(S(=O)(=O)C4CC4)C3)CC2=O)cn1` (stereo not drawn): the Percent Effect in [1] was -2.73%; in experiment [2], 18.7%; in experiment [3], -7.51%; in experiment [4] it was -0.00481%; with Trypanosoma cruzi it was 3.09%; in experiment [5], -11.3%. Besides, the Percent Effect was 10.6% in experiment [6]; -1.37% in the experiment filed under Homo sapiens; 7.29% in experiment [7]; 27.5% in experiment [8]; -13.5% in experiment [9].

As to `COc1ncccc1CN1CCn2c(Cn3cncn3)cnc2C1`, the Percent Effect is -1.73% in [1]; 18.7% in experiment [2]; 0.535% in experiment [3]; -13.2% in [4]; -2.76% in the experiment with Trypanosoma cruzi; 2.1% in experiment [5]. Besides, the Percent Effect in experiment [6] is 8.19%; in the experiment filed under Homo sapiens, -1.48%; in experiment [7], 0%; in experiment [8], 6.41%; in experiment [9] it was -3.83%.

With `O=C(Nc1cc(C(F)(F)F)c[nH]c1=O)N1CCCSCC1`, the Percent Effect is -5.05% in [1]; 7.79% in [2]; 1.88% in experiment [3]; 4.65% in experiment [4]; -3.37% in the experiment with Trypanosoma cruzi; 2.85% in experiment [5]. Besides, the Percent Effect is 6.08% in experiment [6]; 20.5% in the experiment filed under Homo sapiens; 6.8% in experiment [7]; 12.2% in [8]; -1.96% in experiment [9].

As to `CC(C)S(=O)(=O)NCC1CCCN(C(=O)c2ccc3c(c2)CCC3)C1` (stereo not drawn), the Percent Effect was -5.88% in [1]; 5.48% in [2]; 5.06% in experiment [3]; -5.74% in experiment [4]; 0.588% in the experiment with Trypanosoma cruzi; -2.27% in experiment [5]. For the same compound, the Percent Effect was 7.28% in experiment [6]; 16.7% in the experiment filed under Homo sapiens; 1.07% in experiment [7]; 7.5% in [8]; -5.72% in experiment [9].

Regarding `O=C1[C@H]2CC[C@H](CN(C3CSCCSC3)C2)N1Cc1cscn1`, the Percent Effect in experiment [1] was -0.514%; in experiment [2], 2.74%; in experiment [3] it was 6.23%; in [4], 4.75%; with Trypanosoma cruzi it was -8.53%; in experiment [5], -1.2%. Further, the Percent Effect came to 18.4% in experiment [6]; 8.4% in the experiment filed under Homo sapiens; 8.33% in experiment [7]; 16.1% in experiment [8]; 1.67% in experiment [9].

Consider `O=C(COc1cccc2c1CCC2=O)NCCOc1ccccc1`, for which the Percent Effect in experiment [1] was -0.203%; in experiment [2] it was 2.63%; in [3], -0.945%; in experiment [4], -8.98%; in the experiment with Trypanosoma cruzi, -6.33%; in [5], 3.55%. Moreover, the Percent Effect in experiment [6] was 9.68%; in the experiment listed under Homo sapiens, 40.1%; in experiment [7], -1.06%; in experiment [8], 0%; in [9], -2.69%.

As for `CCn1nc(CC(C)C)cc1C(=O)N1CC[C@@H](O)C1`, the Percent Effect is -4.98% in experiment [1]; 18.7% in experiment [2]; -5.58% in experiment [3]; 22.7% in experiment [4]; 2.82% in the experiment on Trypanosoma cruzi; 9.38% in experiment [5]. The Percent Effect is 12.7% in experiment [6]; -2.86% in the experiment filed under Homo sapiens; 3.83% in experiment [7]; 13.6% in [8]; 92.8% in experiment [9].

For `COc1cc(NC(=O)c2ccccc2F)c(C(=O)N(C)C)cc1OC`, the Percent Effect in experiment [1] is 1.19%; in experiment [2], 5.2%; in experiment [3] it was 0.986%; in experiment [4] it was 2.38%; in the experiment on Trypanosoma cruzi, -7.96%; in experiment [5] it was -8.28%. Also, the Percent Effect in [6] is 18.8%; in the experiment listed under Homo sapiens it was -4.11%; in experiment [7], 3.23%; in experiment [8], 11.1%; in [9] it was -2.46%.
